In the library only some 7.3% were active in any assay of this set; here they are far more common.
Rab9 promoter act = Rab9 promoter activation; Huh7 Rab9 promoter-luciferase reporter, luminescence, 24 h; Potency, µM (top dose mostly 9.22 µM), inactives show at the highest dose activation, negative = inhibition, usual class: activators; 320,000 tested, 2.8% active; AID 485297; also: % of control where 0% means no effect; nearly all actives have a fitted effect of over 60% in size
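Promoter activation is measured as luciferase luminescence in Huh7 cells stably transfected with a Rab9 promoter–luciferase construct, following 24 h compound exposure at 37 °C and 10 min reagent incubation at ambient temperature.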
ELG1 genotoxic = inducers of genotoxicity in HEK293T ELG1-luciferase cells | 330,000 tested, 1.3% active | Potency, µM (doses to about 46 µM), for the others: at the top dose activity change, positive = activation, most hits filed as activators | HEK293T ELG1-luciferase reporter, luminescence, 16 h; also: % of control where 0% means no effect; nearly all actives have a fitted effect of over 60% in size
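HEK293T cells expressing luciferase-tagged ELG1 were exposed to compound or DMSO vehicle for 16 hr at 37 °C and 5% CO2. Luciferase activity was then measured with ONE-Glo after 30 min at room temperature.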
NPC1 promoter act = activators of NPC1 promoter | Huh7 NPC1 promoter luciferase reporter, 24 h | Potency, µM (titrated, usually from 9.22 µM), without a hit: top-dose activation, hits mostly activators | AID 485313 | 320,000 tested, 2.4% active; also: % of control where 0% means no effect; nearly all actives have a fitted effect of over 60% in size
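Luminescence from an NPC1 promoter-driven luciferase reporter in stably transfected Huh7 cells was measured after 24 h compound treatment at 37 °C, followed by 10 min ambient incubation with luciferase detection reagent.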
p53 reactivator = mutant p53 re-activation in reporter cells; H1299 p53-A138V BP100-luciferase reporter, luminescence, 24 h; 320,000 tested, 0.063% active; Potency, µM (doses to about 92.2 µM), without a hit: at the top dose activity change, positive = activation, hits mostly activators; also: % of control where 0% means no effect; nearly all actives have a fitted effect of over 45% in size
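p53-null H1299 cells stably carrying temperature-sensitive p53-A138V and a BP100-luciferase reporter were pinned with compounds (4-point, 1:5 series) and held 24 hrs at 37 deg C. Luminescence was read 10 min after detection reagent.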
SMN2 splice enh = SMN2 splice variant enhancement; AID 1458; HEK293 SMN2-luciferase splicing reporter, luminescence, 30-36 h; 210,000 tested, 2.8% active; Potency, µM (top dose mostly 46.1 µM), without a hit: at the highest dose activity change, positive = activation, most hits filed as activators; also: % of control where 0% means no effect; nearly all actives have a fitted effect of over 55% in size
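qHTS luciferase splicing reporter: luminescence rises when SMN2 exon 7 is included in transfected HEK293 cells. Compound exposure lasted 30-36 h at 37C, with 4.5 mM final sodium butyrate as control, followed by a ONE-Glo read.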
FLuc counter = firefly luciferase modulation, counter-screen for miR-21 project. Potency, µM (top dose mostly 57.5 µM), inactives show at the highest dose activity change, negative = inhibition, hits mostly inhibitors. purified FLuc, Km substrates, luminescence inhibition. 360,000 tested, 6.9% active;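 also: plate controls were vehicle for no effect and reference inhibitor for full effect; nearly all actives have a fitted effect of over 55% in size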
Target sequence (P08659 whole entry, looked up): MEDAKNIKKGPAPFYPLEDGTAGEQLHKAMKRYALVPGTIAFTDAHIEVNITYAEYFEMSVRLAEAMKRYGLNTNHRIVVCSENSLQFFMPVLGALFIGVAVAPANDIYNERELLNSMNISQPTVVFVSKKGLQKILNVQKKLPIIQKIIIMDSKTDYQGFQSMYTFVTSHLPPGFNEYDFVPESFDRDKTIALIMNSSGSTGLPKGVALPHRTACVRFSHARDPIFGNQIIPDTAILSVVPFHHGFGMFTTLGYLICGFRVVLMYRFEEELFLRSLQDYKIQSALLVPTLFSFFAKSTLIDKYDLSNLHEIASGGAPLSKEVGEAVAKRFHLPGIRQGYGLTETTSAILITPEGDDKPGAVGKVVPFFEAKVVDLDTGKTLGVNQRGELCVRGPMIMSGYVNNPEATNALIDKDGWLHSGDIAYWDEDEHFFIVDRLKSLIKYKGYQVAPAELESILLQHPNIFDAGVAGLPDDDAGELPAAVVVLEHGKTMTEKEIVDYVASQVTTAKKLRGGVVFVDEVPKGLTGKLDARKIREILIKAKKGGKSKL
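Biochemical qHTS of compounds, final roughly 60 µM downward over six points, against 10 nM purified firefly luciferase using Km concentrations of substrates (10 uM D-luciferin, 10 uM ATP) in Tris acetate pH 7.5 buffer; luminescence output.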
* marks the source's active call; other numbers are inactive results; [ ] = remark or other dose. Calls follow the shape of the dose curve; as a rule, active = well fitted curve in the direction sought with a large enough effect; inconclusive = small, poorly fitted or top-dose-only effect, or another doubt; inactive = no such curve, though single readings can be large; an effect the other way counts as inactive or inconclusive. Potency is read from the fitted curve at half-maximal effect.

`CCOC(=O)N1CCN(C(=O)C2CC(=O)N(c3ccc(C)cc3)C2)CC1` (stereo unspecified) gave Rab9 promoter act -31%, ELG1 genotoxic 1%, NPC1 promoter act 0%, p53 reactivator 1% and FLuc counter 6%.
`Cc1c(-c2ccc(OCc3ccccc3)cc2)nc2ccccc2c1C(=O)O` gave Rab9 promoter act 3%, ELG1 genotoxic -2%, NPC1 promoter act 16%, p53 reactivator 8% and FLuc counter 21µM*.
COc1cc(NC(=O)c2cc(-c3ccc4c(c3)OCO4)on2)cc(OC)c1OC was read as Rab9 promoter act -28%, ELG1 genotoxic -2%, NPC1 promoter act -33%, p53 reactivator 1%, SMN2 splice enh 3% and FLuc counter 2%.
`O=C(CN1CCCCC1)Nc1scc2c1c(=O)oc1ccccc12` gave Rab9 promoter act 2.8µM*, ELG1 genotoxic 15%, NPC1 promoter act inconclusive, p53 reactivator 2% and FLuc counter -9%.
For CC(=O)Nc1ccc2nc(C)n(Cc3ccc(Cl)cc3)c(=O)c2c1 the results were Rab9 promoter act 25%, ELG1 genotoxic inconclusive, NPC1 promoter act inconclusive, p53 reactivator inconclusive, SMN2 splice enh 13µM* and FLuc counter -29%.
Screening COCCNC(=O)Cn1c(=O)c2cccn2c2ccc(F)cc21 returned FLuc counter -1%.
O=C(O/N=C1/CCCc2occc21)c1ccccc1 was read as Rab9 promoter act 0%, ELG1 genotoxic 2%, NPC1 promoter act -5%, p53 reactivator 25%, SMN2 splice enh -7% and FLuc counter 2.1µM*.
Screening O=C(N/N=C/c1ccncc1)c1cc(-c2ccc(Br)s2)[nH]n1 returned Rab9 promoter act -2%, ELG1 genotoxic 1%, NPC1 promoter act 11%, p53 reactivator 1% and FLuc counter 15µM*.
Screening Cc1cc(C)cc(NC(=O)c2ncn(-c3ccccc3)n2)c1 returned SMN2 splice enh 11µM* and FLuc counter inconclusive.
`Cn1c(C(=O)NCc2ccc(F)cc2)cc2cc(S(=O)(=O)N3CCCCC3)ccc21` gave FLuc counter -1%.
CCCC(=O)n1nc(-c2ccco2)nc1SCc1ccccc1 was read as Rab9 promoter act 17%, ELG1 genotoxic 8%, NPC1 promoter act 13%, p53 reactivator inconclusive, SMN2 splice enh inconclusive and FLuc counter 9.5µM*.
For COc1ccc(Nc2nc(-c3sc(NC(C)=O)nc3C)cs2)cc1 the results were Rab9 promoter act 0%, ELG1 genotoxic -6%, NPC1 promoter act -6%, p53 reactivator 1%, SMN2 splice enh -8% and FLuc counter inconclusive.
For CCS(=O)(=O)c1nc(S(=O)(=O)c2ccc(C)cc2)c(NCc2ccccc2Cl)s1 the results were SMN2 splice enh -3% and FLuc counter 0%.
`O=[N+]([O-])c1ccc(CSc2ncnc3c2ncn3C2OC(CO)C(O)C2O)cc1` (stereo unspecified) gave SMN2 splice enh 3%.
For COc1ccc(/C=N/n2c(-c3ccco3)nc3ccccc3c2=O)cc1 the results were Rab9 promoter act -1%, ELG1 genotoxic 2%, NPC1 promoter act 2%, p53 reactivator 13%, SMN2 splice enh -32% and FLuc counter -15%.
Screening O=C(NCCSCc1ccco1)Nc1cc(Cl)cc(Cl)c1 returned Rab9 promoter act -6%, ELG1 genotoxic -5%, NPC1 promoter act -4%, p53 reactivator 14% and FLuc counter 27µM*.
For CC(C)Cc1ccc(/C=C/C(=O)N2CCCCC2)cc1 the results were Rab9 promoter act 0.89µM*, ELG1 genotoxic 14%, NPC1 promoter act 2.5µM*, p53 reactivator 14%, SMN2 splice enh 11µM* and FLuc counter 7.6µM*.
CCC(=O)Nc1ccc(C(=O)Nc2cccnc2)cc1 was read as Rab9 promoter act -1%, ELG1 genotoxic inconclusive, NPC1 promoter act 11%, p53 reactivator inconclusive, SMN2 splice enh inconclusive and FLuc counter inconclusive.

Screening data: PubChem, National Center for Advancing Translational Sciences (NCATS)
